Consider eight compounds from PubChem BioAssay (Tox21).

The nature of assay [1]: qHTS assay to identify aromatase inhibitors - cell viability counter screen (AID 743084).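 Further: cells stimulated with testosterone during compound exposure; nearly all actives have a fitted effect of over 55% in size.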 For orientation: Quantitative high-throughput screening tests each substance at several concentrations.
Assay [2] is described as follows: qHTS assay to identify small molecule that activate the aryl hydrocarbon receptor (AhR) signaling pathway - cell viability counter screen (AID 743086). Further: series mostly up to about 70 µM; nearly all actives have a fitted effect of over 45% in size. In short, it runs like this: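 Cytotoxicity counter screen: CellTiter-Fluor signal (30 min, 37 C) in 4000 HepG2 cells/well carrying the DRE-luciferase reporter, following 24 h compound exposure at 37 C.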
For assay [3], the target named is Peroxisome proliferator-activated receptor gamma (Homo sapiens) (UniProt P37231). Briefly: qHTS assay to identify small molecule agonists of the peroxisome proliferator-activated receptor gamma (PPARg) signaling pathway (AID 743094; active means well fitted activation curve with a large enough effect in the signal ratio in the repeat runs, not every such curve was filed as active; the % refers to the signal ratio). A digest of the protocol:
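Cells from the PPARg UAS-bla HEK293H line are plated and incubated 5 h at 37C. Compounds in DMSO are pinned in and left 17 h at 37C. LiveBLAzer B/G substrate is then added for 1 h at room temperature before fluorescence is measured.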

For assay [4] the target is unchanged. Briefly: qHTS assay to identify small molecule antagonists of the peroxisome proliferator-activated receptor gamma (PPARg) signaling pathway (AID 743191; calls by dose curve; further: series mostly up to about 63 µM; nearly all actives have a fitted effect of over 30% in size). A digest of the protocol:
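Beta-lactamase reporter under UAS control in HEK293H PPARg-bla cells; compound treatment 17 h at 37C. Read-out: fluorescence intensity after 1 h room-temperature incubation with LiveBLAzer B/G FRET substrate.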

Assay [5] in a line: qHTS assay to identify small molecule antagonists of the peroxisome proliferator-activated receptor gamma (PPARg) signaling pathway - cell viability counter screen (AID 743194). Further: nearly all actives have a fitted effect of over 55% in size. Particulars: Potency: co-treated with 50 nM rosiglitazone. In short, it runs like this:
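Viability was measured as CellTiter-Glo luminescence in GeneBLAzer PPARg UAS-bla HEK293H cells. These cells had been exposed 17 h at 37 C to compounds together with rosiglitazone at 50 nM final, with the beta-lactamase readout taken in the same wells.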

Assay [6] in a line: qHTS assay for small molecule agonists of the antioxidant response element (ARE) signaling pathway - cell viability counter screen (AID 743203; calls by dose curve; further: nearly all actives have a fitted effect of over 55% in size). In short, it runs like this: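 Cytotoxicity was tested in parallel with the ARE reporter screen. ARE-bla HepG2 cells were exposed to compounds for 16 hrs, and viability was taken from CellTiter-Glo luminescence.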
The nature of assay [7]: qHTS assay for small molecule activators of the heat shock response signaling pathway - cell viability counter screen (AID 743209). Further: nearly all actives have a fitted effect of over 50% in size. In short, it runs like this: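 Cytotoxicity counter screen run in parallel with the HSE beta-lactamase reporter, using the same wells. HeLa HSE-bla cells received compound for 5 h at 37 C; ATP-based CellTiter-Glo luminescence was measured after 30 min at room temperature.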

Assay [8] is described as follows: qHTS assay to identify small molecule agonists of the peroxisome proliferator-activated receptor delta (PPARd) signaling pathway - cell viability counter screen (AID 743211). Further: nearly all actives have a fitted effect of over 55% in size. In short, it runs like this:
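Counter screen for cytotoxicity run in parallel with the PPARd reporter screen. Beta-lactamase reporter HEK293H cells exposed to compounds 17 h; ATP-based CellTiter-Glo luminescence quantified viability.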

Assay [9] has as its target Peroxisome proliferator-activated receptor delta (Homo sapiens) (UniProt Q03181). Briefly: qHTS assay to identify small molecule agonists of the peroxisome proliferator-activated receptor delta (PPARd) signaling pathway (AID 743212; calls by dose curve). A digest of the protocol:
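Beta-lactamase reporter readout: a ratiometric FRET signal from the LiveBLAzer substrate after 2 h at room temperature. Compound exposure at 37 °C in PPARδ-bla HEK293H cells driven by an upstream activator sequence.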

Assay [10] in a line: qHTS assay to identify small molecule antagonists of the peroxisome proliferator-activated receptor delta (PPARd) signaling pathway - cell viability counter screen (AID 743213). Further: nearly all actives have a fitted effect of over 50% in size. A digest of the protocol:
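CellTiter-Glo was added to PPARd-bla HEK293H wells following 17 h compound treatment in the presence of 300 nM L165041. Luminescence was recorded after 30 min at room temperature.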

Assay [11] deals with Peroxisome proliferator-activated receptor delta (Homo sapiens) (UniProt Q03181). Briefly: qHTS assay to identify small molecule antagonists of the peroxisome proliferator-activated receptor delta (PPARd) signaling pathway (AID 743215; active means well fitted inhibition curve with a large enough effect in the signal ratio in the repeat runs, not every such curve was filed as active; the % refers to the signal ratio;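 further: cells stimulated with agonist L165041 at 300 nM final during compound exposure; series mostly up to about 62 µM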). In short, it runs like this: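 Cells: HEK293H with a UAS-driven beta-lactamase reporter responsive to PPARd. Compounds were co-added with L165041 (300 nM, final) and incubated 17 h at 37 C before a 2 h room-temperature FRET substrate step and fluorescence reading.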

The target in assay [12] is Bile acid receptor (Homo sapiens) (UniProt Q96RI1). Briefly: qHTS assay to identify small molecule antagonists of the farnesoid-X-receptor (FXR) signaling pathway (AID 743217; active means well fitted inhibition curve with a large enough effect in the signal ratio in the repeat runs, not every such curve was filed as active; the % refers to the signal ratio). In short, it runs like this: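 Cells carrying a UAS-driven beta-lactamase reporter (GeneBLAzer FXR-UAS-bla HEK 293T) were plated and rested 5 h at 37 °C. Compounds in DMSO were added alongside chenodeoxycholic acid agonist at 50 uM final and left 16 h at 37 °C before FRET substrate readout.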

A short description of assay [13]: qHTS assay to identify small molecule agonists of the farnesoid-X-receptor (FXR) signaling pathway - cell viability counter screen (AID 743218). Further: nearly all actives have a fitted effect of over 45% in size. A digest of the protocol:
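Cells were seeded, left 5 h at 37 C and 5% CO2, then dosed with compound in DMSO for 16 h. After the beta-lactamase FRET read, CellTiter-Glo was added and luminescence measured 30 min later.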

Assay [14] in a line: qHTS assay to identify small molecule antagonists of the farnesoid-X-receptor (FXR) signaling pathway - cell viability counter screen (AID 743221; active means well fitted cell-killing curve with a large enough effect in the repeat runs, not every such curve was filed as active; further: nearly all actives have a fitted effect of over 50% in size). A digest of the protocol:
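Multiplexed counter screen: viability of FXR-bla HEK 293T cells under agonist stimulation by chenodeoxycholic acid (50 uM, final) and test compound for 16 h at 37 C, measured by CellTiter-Glo luminescence in the reporter wells.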

In assay [15] the target is Vitamin D3 receptor (Homo sapiens) (UniProt P11473). Briefly: qHTS assay to identify small molecule agonists of the vitamin D receptor (VDR) signaling pathway (AID 743222; calls by dose curve). A digest of the protocol: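 Cells carrying a VDR-driven beta-lactamase reporter are seeded at 2,000 per well and rested 4 h. Compounds in DMSO are added for 16 h at 37C, and FRET substrate fluorescence is measured after 2 h at room temperature.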

Assay [16] shares this target. Briefly: qHTS assay to identify small molecule antagonists of the vitamin D receptor (VDR) signaling pathway (AID 743223; active means well fitted inhibition curve with a large enough effect in the signal ratio in the repeat runs, not every such curve was filed as active; the % refers to the signal ratio). A digest of the protocol:
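Cells carrying a VDR-driven beta-lactamase reporter (VDR-bla) were co-treated with compound and 3 nM final 1alpha,25-dihydroxyvitamin D3 for 16 h at 37C; reporter activity was measured as FRET substrate fluorescence after 2 h at room temperature.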

Assay [17] in a line: qHTS assay for small molecule agonists of the antioxidant response element (ARE) signaling pathway (AID 743202; active means well fitted activation curve with a large enough effect in the signal ratio in the repeat runs, not every such curve was filed as active; the % refers to the signal ratio; further: potency means the concentration at half of the fitted maximal effect). In short, it runs like this:
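After 16 hours of compound treatment at 37 C, HepG2 cells with a stably integrated ARE-driven beta-lactamase reporter were loaded 2 hours at room temperature with LiveBLAzer B/G FRET substrate and fluorescence intensity measured.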

Assay [18] in a line: qHTS assay for small molecule activators of the heat shock response signaling pathway (AID 743210; active means well fitted activation curve with a large enough effect in the signal ratio in the repeat runs, with a control signal flat, not every such curve was filed as active; the % refers to the signal ratio; further: series mostly up to about 63 µM). In short, it runs like this: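 Compound exposure lasted 5 h at 37 C in HeLa cells carrying a heat-shock-element-driven beta-lactamase reporter. Read-out: fluorescence intensity after 2.5 h room-temperature loading with LiveBLAzer B/G FRET substrate.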
Assay [19] concerns the target Bile acid receptor (Homo sapiens) (UniProt Q96RI1). Briefly: qHTS assay to identify small molecule agonists of the farnesoid-X-receptor (FXR) signaling pathway (AID 743220; active means well fitted activation curve with a large enough effect in the signal ratio in the repeat runs, not every such curve was filed as active; the % refers to the signal ratio). A digest of the protocol: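 FXR-UAS-bla HEK 293T cells carrying a UAS-driven beta-lactamase reporter were plated for 5 h at 37C/5% CO2, then exposed to DMSO-dissolved Tox21 10K compounds for 16 h at 37C. A LiveBLAzer B/G FRET substrate was loaded for 2 h at room temperature before fluorescence reading.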

The target of assay [20] is Aryl hydrocarbon receptor (Homo sapiens) (UniProt P35869). Briefly: qHTS assay to identify small molecule that activate the aryl hydrocarbon receptor (AhR) signaling pathway (AID 743085).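 Further: HG2L7.5c1 human HepG2 liver cells with stably integrated DRE-driven firefly reporter; series mostly up to about 70 µM; nearly all actives have a fitted effect of over 15% in size.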 A digest of the protocol:
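Compounds were tested in HepG2 hepatocellular carcinoma cells harbouring a stably integrated luciferase gene under control of 20 DREs. Increased reporter signal after 24 h treatment at 37C was taken as AhR activation.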

Structures are written as SMILES. Results filed as inconclusive are left out. Activity calls are given as the source filed them. Unless noted, the call rests on the fitted dose curve; in most records, active means well fitted curve in the direction sought with a large enough effect in the repeat runs; inconclusive means weak or mixed curves; inactive means no such curve, though single readings can be large; an effect the other way counts as inactive or inconclusive.

Chain of Vitamin D3 receptor (Homo sapiens) (P11473 whole entry, looked up): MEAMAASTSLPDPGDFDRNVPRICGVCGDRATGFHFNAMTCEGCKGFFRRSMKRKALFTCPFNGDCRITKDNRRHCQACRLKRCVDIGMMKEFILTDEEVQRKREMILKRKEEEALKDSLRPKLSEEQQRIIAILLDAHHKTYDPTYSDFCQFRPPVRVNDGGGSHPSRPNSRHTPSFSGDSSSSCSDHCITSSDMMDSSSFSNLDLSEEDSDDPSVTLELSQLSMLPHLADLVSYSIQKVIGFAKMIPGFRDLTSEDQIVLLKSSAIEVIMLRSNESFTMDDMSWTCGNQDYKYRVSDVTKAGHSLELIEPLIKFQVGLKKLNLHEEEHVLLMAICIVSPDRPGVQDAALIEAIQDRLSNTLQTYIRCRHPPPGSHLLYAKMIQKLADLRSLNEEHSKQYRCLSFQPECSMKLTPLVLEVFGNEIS
Chain of Bile acid receptor (Homo sapiens) (Q96RI1 whole entry, looked up): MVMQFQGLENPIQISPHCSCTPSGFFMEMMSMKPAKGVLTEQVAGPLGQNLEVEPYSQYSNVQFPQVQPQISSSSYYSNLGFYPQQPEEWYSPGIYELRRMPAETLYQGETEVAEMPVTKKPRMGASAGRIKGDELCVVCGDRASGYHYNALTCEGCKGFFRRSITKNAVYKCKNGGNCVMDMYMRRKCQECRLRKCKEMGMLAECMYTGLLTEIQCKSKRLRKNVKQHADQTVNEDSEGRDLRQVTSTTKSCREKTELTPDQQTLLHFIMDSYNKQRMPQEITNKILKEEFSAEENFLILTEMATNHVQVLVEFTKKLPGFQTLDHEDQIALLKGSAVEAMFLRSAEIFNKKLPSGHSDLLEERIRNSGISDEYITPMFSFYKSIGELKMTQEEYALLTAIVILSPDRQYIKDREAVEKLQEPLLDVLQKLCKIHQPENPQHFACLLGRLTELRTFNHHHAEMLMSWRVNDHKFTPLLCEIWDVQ
Chain of Peroxisome proliferator-activated receptor delta (Homo sapiens) (Q03181 whole entry, looked up): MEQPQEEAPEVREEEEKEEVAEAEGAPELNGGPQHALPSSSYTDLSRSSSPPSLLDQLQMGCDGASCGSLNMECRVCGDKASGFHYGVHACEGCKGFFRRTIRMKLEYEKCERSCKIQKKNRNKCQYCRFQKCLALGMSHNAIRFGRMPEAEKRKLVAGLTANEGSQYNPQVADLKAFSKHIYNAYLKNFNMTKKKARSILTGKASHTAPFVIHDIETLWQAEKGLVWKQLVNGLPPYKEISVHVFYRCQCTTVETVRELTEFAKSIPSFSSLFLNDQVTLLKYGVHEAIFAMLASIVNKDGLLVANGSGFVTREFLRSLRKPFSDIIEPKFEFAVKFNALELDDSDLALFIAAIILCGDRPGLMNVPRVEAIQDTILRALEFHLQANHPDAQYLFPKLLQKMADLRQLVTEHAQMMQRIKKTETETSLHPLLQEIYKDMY
Chain of Peroxisome proliferator-activated receptor gamma (Homo sapiens) (P37231 whole entry, looked up): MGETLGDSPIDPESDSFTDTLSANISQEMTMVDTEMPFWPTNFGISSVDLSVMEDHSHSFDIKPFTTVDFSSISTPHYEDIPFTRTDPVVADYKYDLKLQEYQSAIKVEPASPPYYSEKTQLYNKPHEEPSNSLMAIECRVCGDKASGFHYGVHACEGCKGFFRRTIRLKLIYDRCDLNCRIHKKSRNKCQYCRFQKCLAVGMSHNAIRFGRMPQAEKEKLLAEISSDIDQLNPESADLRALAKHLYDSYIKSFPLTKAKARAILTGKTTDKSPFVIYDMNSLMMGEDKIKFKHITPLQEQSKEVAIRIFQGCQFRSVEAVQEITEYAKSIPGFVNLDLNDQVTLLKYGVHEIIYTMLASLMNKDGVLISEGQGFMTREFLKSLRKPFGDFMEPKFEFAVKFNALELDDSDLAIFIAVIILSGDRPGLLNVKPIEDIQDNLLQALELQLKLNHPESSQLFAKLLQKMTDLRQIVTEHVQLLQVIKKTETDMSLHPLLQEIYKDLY
Chain of Aryl hydrocarbon receptor (Homo sapiens) (P35869 whole entry, looked up): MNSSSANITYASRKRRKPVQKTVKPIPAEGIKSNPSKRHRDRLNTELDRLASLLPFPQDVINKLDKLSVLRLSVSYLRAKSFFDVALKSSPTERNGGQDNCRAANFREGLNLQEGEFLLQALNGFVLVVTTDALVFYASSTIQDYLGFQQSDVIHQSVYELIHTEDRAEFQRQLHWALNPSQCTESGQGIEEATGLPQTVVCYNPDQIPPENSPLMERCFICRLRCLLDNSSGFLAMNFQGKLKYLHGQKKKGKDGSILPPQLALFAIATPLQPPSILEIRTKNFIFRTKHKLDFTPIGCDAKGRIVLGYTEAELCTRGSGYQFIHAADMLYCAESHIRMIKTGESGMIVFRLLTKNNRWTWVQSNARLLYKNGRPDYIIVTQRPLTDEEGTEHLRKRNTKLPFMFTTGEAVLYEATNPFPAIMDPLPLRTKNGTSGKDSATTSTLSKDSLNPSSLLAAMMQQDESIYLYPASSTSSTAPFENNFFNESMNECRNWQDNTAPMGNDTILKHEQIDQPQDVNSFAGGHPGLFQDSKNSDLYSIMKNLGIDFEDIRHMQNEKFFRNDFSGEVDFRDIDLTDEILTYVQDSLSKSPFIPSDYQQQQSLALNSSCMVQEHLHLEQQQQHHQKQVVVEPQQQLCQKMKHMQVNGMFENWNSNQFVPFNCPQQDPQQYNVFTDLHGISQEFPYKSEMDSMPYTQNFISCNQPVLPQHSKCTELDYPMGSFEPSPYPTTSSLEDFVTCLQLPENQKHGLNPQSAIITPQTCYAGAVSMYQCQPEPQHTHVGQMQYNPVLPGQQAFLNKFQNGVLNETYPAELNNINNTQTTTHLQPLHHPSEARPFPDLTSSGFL

As for `CNC(=O)Oc1c(C(C)(C)C)cc(C)cc1C(C)(C)C`, the Potency entry in assay [1], in [4], in assay [5], in assay [6], in assay [7] and in [8] was “inactive” in each case. Also, the Potency entry in assay [12] and in assay [13] was “inactive” each time. For the same compound, the result in [2], in assay [3], in [9], in assay [10], in assay [11] and in assay [14] was inactive. In addition, the result in assay [15] and in [16] was inactive.
Turning to `OCCBr`, the Potency result in [1], in assay [4], in [5], in [6], in [7] and in [8] was “inactive” each time. For the same compound, the Potency result in [12] and in [13] was “inactive” in each case. Further, the result in assay [2], in [3], in assay [18], in assay [10], in assay [14] and in assay [15] was inactive. For the same compound, the call in [16] was inactive. Moreover, in [17], the Potency was 27.4 µM (active).
Regarding `Nc1ccccc1Cl`, the Potency entry in assay [1], in assay [4], in assay [5], in assay [6], in assay [7] and in assay [8] was “inactive” each time. Moreover, the Potency result in assay [12] and in assay [13] was “inactive” each time. The compound was called inactive in [2], in [3], in assay [18], in assay [9], in assay [10] and in [11]. The outcome in assay [19], in assay [14] and in [15] was inactive.
With `CCOP(=S)(OCC)SCSP(=S)(OCC)OCC`, the Potency entry in assay [1], in assay [4], in assay [5], in assay [6], in assay [7] and in assay [8] was “inactive” throughout. The Potency entry in assay [13] is “inactive”. Further, the result in assay [2], in assay [3], in assay [18], in assay [9], in [10] and in [11] was inactive. The compound was classed as inactive in assay [14] and in assay [15].
As for `COc1cc2c(cc1OC)[C@@]13CCN4CC5=CCO[C@H]6CC(=O)N2[C@H]1[C@H]6[C@H]5C[C@H]43`, the Potency entry in assay [1], in assay [4], in [5], in assay [6], in [7] and in [8] was “inactive” throughout. In addition, the Potency entry in assay [13] was “inactive”. Besides, the compound was called inactive in [2], in assay [3], in assay [18], in assay [10], in assay [14] and in assay [15]. Moreover, in assay [16], the outcome was inactive.
As for `C(CCOCC1CO1)COCC1CO1` (centres undefined), the Potency result in assay [1], in assay [20], in assay [6], in assay [7], in assay [8] and in assay [12] was “inactive” in each case. The compound was called inactive in assay [2], in [18], in [9], in [10], in assay [11] and in [14]. The compound was called inactive in [15].
On to `OC(c1ccccc1)(c1ccccc1)C1CCNCC1`, for which the Potency result in assay [1], in assay [4], in assay [5], in [6], in assay [7] and in assay [8] was “inactive” throughout. Besides, the Potency entry in [12] and in [13] was “inactive” throughout. The result in assay [2], in [3], in assay [18], in [10], in assay [19] and in [14] was inactive.
Take `O=[N+]([O-])c1cccc2c([N+](=O)[O-])cccc12`: the Potency entry in assay [1], in [4], in [5], in [6], in assay [8] and in assay [13] was “inactive” throughout. In addition, the call in assay [2], in [3], in [18], in assay [9], in [10] and in assay [11] was inactive. The call in assay [14] was inactive. Further, in assay [17], the Potency was 3.88 µM (active).
